The list is not random: actives were taken first. Their share in the collection is about 3.4%.
FBW7 activator – activators of human E3 ligase FBW7 | normalized activity (activation), % at 26.1 µM | AID 1259310 | AlphaScreen FBW7–phospho-cyclin E peptide binding, activator screen | 0.13% of 650,000 active; in the data active = normalized activity above about 1.9%;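 also: purified mutant Fbw7 with reduced substrate affinity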
MITF primary – inhibitors of human MITF. O75030. AlphaScreen MITF homodimerization, bead proximity signal. inhibition, % at 2.6 µM. 0.91% of 650,000 active. AID 1259374; in the data active = inhibition above about 50%
GPR151 activ – activators of human GPR151. AID 1508602. activation, % at 11.2 µM. PathHunter beta-arrestin GPR151 cells, luminescence. 1% of 650,000 active. Q8TDV0; in the data active = activation above about 4.9%
Target sequence (Q8TDV0 whole entry, looked up): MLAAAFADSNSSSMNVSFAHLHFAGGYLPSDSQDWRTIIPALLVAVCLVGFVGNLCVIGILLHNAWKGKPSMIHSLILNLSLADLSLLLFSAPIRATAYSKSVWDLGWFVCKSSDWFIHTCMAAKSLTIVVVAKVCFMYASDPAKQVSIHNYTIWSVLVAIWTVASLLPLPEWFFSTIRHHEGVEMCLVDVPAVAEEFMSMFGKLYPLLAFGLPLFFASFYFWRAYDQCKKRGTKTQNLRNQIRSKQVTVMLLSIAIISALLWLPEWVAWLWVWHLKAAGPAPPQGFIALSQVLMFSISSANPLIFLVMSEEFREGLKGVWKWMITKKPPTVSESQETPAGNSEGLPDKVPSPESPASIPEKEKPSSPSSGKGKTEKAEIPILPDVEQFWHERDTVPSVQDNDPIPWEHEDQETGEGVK
TEAD-YAP inh – TEAD-YAP interaction inhibition; 1.4% of 640,000 active; inhibition, % at 9.12 µM; HEK-TIYL cells, TEAD-Gal4/YAP UAS-luciferase luminescence; AID 1259422; in the data active = inhibition above about 32%
Each line names hits and unclear results; the compound was inactive in the other large screens.

COc1ccccc1CNS(=O)(=O)c1cc(C(=O)Nc2ccc(Br)cc2)ccc1F	TEAD-YAP inh 32.8
COc1ccc(Br)c(/C=N/NS(=O)(=O)c2ccc(Cl)cc2)c1	none
CCC(C)Nc1nc(-c2c[nH]c3ccccc23)cs1 (centres undefined)	FBW7 activator 3.9
c1ccc(CNc2ccnc(Nc3ccc(N4CCOCC4)cc3)c2)cc1	TEAD-YAP inh 34
FC(F)(F)c1ccc(Cn2cnc3c(NC4CC4)nc(Nc4cnccn4)nc32)cc1	none
COc1ccc(S(=O)(=O)NC(CC(=O)NCCc2ccc(OC)c(OC)c2)C(C)C)cc1 (centres undefined)	none
O=C(O)c1cccc(COc2ccc3ccccc3c2)c1	TEAD-YAP inh 86
Nc1ccc2nc3c(c(Cl)c2c1)CCCC3	TEAD-YAP inh 33.1
CCC(CO)NC(=O)c1cccc(S(=O)(=O)N2CCOCC2)c1 (centres undefined)	none
O=C(O)c1ccc(N=Cc2sc3ccccc3c2O)cc1	TEAD-YAP inh 52
O=C(COc1ccc(Cl)cc1)Nc1ccc(Cl)cn1	none
CCn1c(C)cc(/C=C2/NC(=O)N(c3ccccc3)C2=O)c1C	TEAD-YAP inh 33.5
Cn1c2ccccc2n2cc(-c3ccc4c(c3)OCO4)nc12	none
OC1CCCN(c2ncn(-c3ccc(Nc4nccc(-c5cc(F)cc(N6CCOCC6)c5)n4)cc3)n2)C1 (centres undefined)	TEAD-YAP inh 57
CC(=O)C/C(=N/NC(N)=S)C(F)(F)F	TEAD-YAP inh 55
CC(C)n1c(NCc2cccnc2)nc2c(Nc3ccccc3)ncnc21	TEAD-YAP inh 53
CCc1c(C)sc(NC(=O)c2c(-c3c(F)cccc3Cl)noc2C)c1C(N)=O	none
CN(CCc1ccccn1)Cc1cccc(Br)c1	none
N#CCOc1ccccc1/C=N/n1nnnc1N	FBW7 activator 1.9
Cc1cc(C)nc(-n2ncc(Cl)c(Cl)c2=O)n1	TEAD-YAP inh 86
COc1ccc(CCn2c(=S)[nH]c3nccnc3c2=O)cc1OC	TEAD-YAP inh 40.1
CC(C)(C)C(=O)Nc1ccc(-c2nc3ncccc3o2)cc1	TEAD-YAP inh 60
Cc1nc2ccccc2c2c1CC(C(C)(Cl)Br)O2 (centres undefined)	TEAD-YAP inh 34
COc1ccc(C(=O)N2CCN(CC3CC=CCC3)CC2)cc1OC (centres undefined)	none
CCN(CC)C(=O)N1c2ccccc2C=Cc2ccccc21	TEAD-YAP inh 62
O=C(CSCc1ccccc1)NCc1ccc2c(c1)OCO2	none
CC(=O)c1ncc([C@@H](O)[C@H](O)[C@H](O)CO)[nH]1	none (no result: FBW7 activator, TEAD-YAP inh)
O=c1[nH]c2ccc(N=Cc3ccc(O)c(O)c3O)cc2[nH]1	MITF primary 68
CCOCC(=O)Nc1ccc(-c2cn3nc(OC)ccc3n2)cc1	none
CCCNc1ccc2ncc(-c3ccc(O)c(OC)c3)n2n1	TEAD-YAP inh 71
O=C(COC(=O)c1ccc2ccccc2n1)c1ccccc1	none
CC(=O)N(C1=C(N2CCN(C)CC2)C(=O)c2ccccc2C1=O)c1cccc(F)c1	TEAD-YAP inh 88
Cc1ccc(/C=C2\C(=O)NN(c3ccc(Cl)cc3)C2=O)cc1[N+](=O)[O-]	none
C=CCc1ccccc1OCC(=O)N/N=C/c1ccc([N+](=O)[O-])cc1	TEAD-YAP inh 32.9
CC1=C/C(=C\c2c(O)n(-c3ccccc3)c(=S)[nH]c2=O)C(C)=N1	none
COc1ccc2c(c1)CCCN2C(=O)c1cc(OC)c(OC)c(OC)c1	TEAD-YAP inh 45
N[C@H](Cc1cccc(F)c1)c1nc2ccc(-c3cn[nH]c3)cc2c(=O)[nH]1	TEAD-YAP inh 68
CC(C)SC(=N)N	none (no result: TEAD-YAP inh)
COc1ccc(OC)c(NC(=O)c2cnc(N3CCN(c4ccccn4)CC3)c3ccccc23)c1	TEAD-YAP inh 46.2
CC(Oc1ccc2c(c1)OCO2)C(=O)NNC(=O)Nc1cccc(C(F)(F)F)c1 (centres undefined)	none
O=C(/C=C/Nc1ccc(Br)cc1F)c1ccccc1	TEAD-YAP inh 84
NS(=O)(=O)c1ccc(CCNC(=O)c2ccc(C#CC3(O)CCCCC3)cc2)cc1	TEAD-YAP inh 45
CC(=O)Nc1cnc(NC(=O)c2ccc(Cl)cc2)cc1C	TEAD-YAP inh 52
CCOc1ccc(-n2nnnc2-c2nc3ccccc3s2)cc1	TEAD-YAP inh 42.4
CCS(=O)(=O)c1ncc(Cl)c(C(=O)Nc2cccc(C(F)(F)F)c2)n1	TEAD-YAP inh 34
COc1ccc2c(c1)CC(c1nc3ccc(-c4cn[nH]c4)cc3[nH]1)NC2 (centres undefined)	none
COc1cc(C=O)ccc1OCc1cccc([N+](=O)[O-])c1	none
CCCCOc1ccc(-c2cc(C(=O)NN)c3ccccc3n2)cc1	none
Cc1cccc(-c2nc3ccccc3c(=O)n2NCc2ccccc2Br)c1	none
CCOC(=O)C1(CC2CCCCO2)CCN(Cc2cnc(SC)nc2)CC1 (centres undefined)	none
O=C(N/N=C/c1cc(Cl)cc([N+](=O)[O-])c1O)c1cccnc1	none
COc1ccc(-c2noc(CC(=O)Nc3ccc(NC(C)=O)nc3)n2)cc1	none
CCn1nnc(NC(=O)c2ccc(OC(C)C)cc2)n1	TEAD-YAP inh 44
CC(C)Oc1ccc(C(=O)Nc2nccs2)cc1	TEAD-YAP inh 52
CCCN(CCC)S(=O)(=O)c1ccc(C)c(C)c1	none
Oc1ccccc1N=Nc1ccccc1O	MITF primary 72, TEAD-YAP inh 73
CN1CCN(c2ncn(-c3ccc(Nc4nccc(-c5cc(F)cc(N6CCC(O)CC6)c5)n4)cc3)n2)CC1	TEAD-YAP inh 67
Nc1ccc(-c2nc3ccccc3s2)c(Cl)c1	none
CCc1nn(CC(=O)OC)c(=O)c2cc3oc(C)cc3n12	none
O=C(O)CCNc1nc2ccccc2s1	TEAD-YAP inh 42.3
COc1cc(CN2CCN(C(=O)c3cccc(OC)c3OC)CC2)cc(OC)c1O	none
CCOCC(=O)Nc1cc(-c2cn3nc(OC)ccc3n2)ccc1F	TEAD-YAP inh 68
Cn1cc(-c2ccc3cnc(Nc4ccc(-n5cnc(N6CCOCC6)n5)cc4)nc3c2Cl)cn1	TEAD-YAP inh 56
CCOc1cccc2c1OC(c1ccc(SC)cc1)N1N=C(c3ccco3)CC21 (centres undefined)	none
O=C(Nc1ccc(O)cc1)c1ccc(C(=O)c2ccccc2)cc1	none
CCOc1ccc(C2Oc3c(cc(Br)cc3OC)C=C2[N+](=O)[O-])cc1OC (centres undefined)	TEAD-YAP inh 62
CN1CCN(c2ccc([N+](=O)[O-])cc2C(=O)c2ccc(Br)cc2)CC1	TEAD-YAP inh 52.2
N#Cc1ccsc1NC(=O)/C=C/c1ccccc1	TEAD-YAP inh 64
COc1cccc(-n2c(CN3CCSCC3)n[nH]c2=S)c1	none
C/C(=N\NC(=O)c1cc(-c2ccncc2)nc2ccccc12)c1ccc(-n2ccnc2)cc1	TEAD-YAP inh 43
COCC(=O)N1CCCc2ccc(NS(=O)(=O)c3ccc(C)c(C)c3)cc21	none
O=C(Cn1nnc(-c2ccccc2NC(=O)c2ccc(F)cc2)n1)NCc1cccs1	FBW7 activator 2.5
CCCCOc1cccc(N/C=C(/C#N)c2nc(-c3cc4cc(Br)ccc4oc3=O)cs2)c1	none
Fc1ccc(CN2CCOc3ccc(-c4ccncc4)cc32)cc1	TEAD-YAP inh 43.5
COC(=O)c1cn[nH]c1NC(=S)Nc1ccc(Br)cc1	TEAD-YAP inh 39
O=C(Nc1ncc([N+](=O)[O-])s1)c1cccnc1	none
O=C(NCc1ccco1)c1cc(S(=O)(=O)N2CCOCC2)ccc1F	none
COc1cc(Nc2nc(Nc3ccnn3C)nc3c2ncn3-c2ccsc2)cc(OC)c1OC	TEAD-YAP inh 62.7
CCOc1ccc(S(=O)(=O)NCCc2cn3ccccc3n2)cc1	none
Cn1c(N2CCC(C(N)=O)CC2)nc2ccccc21	none

High-throughput results as filed in PubChem.
